Assay results reported in PubChem BioAssay (NCATS).
Several values for one entry are separate records, joined by “and”; a condition that tells them apart may be missing. Identical values can stand only once. Records with an inconclusive call do not appear. Entries that show only a call come without a potency. Activity calls are given as the source filed them. Unless noted, calls come from the whole dose curve; as a rule, active = well fitted curve in the direction sought with a large enough effect; inconclusive = small, poorly fitted or top-dose-only effect, or another doubt; inactive = no such curve, though single readings can be large; an effect the other way counts as inactive or inconclusive.

Legend:
[1] = qHTS assay for measurement of the activity of small molecule inhibitors on Zika virus induced Caspase-3 activity in human iPSC derived neural progenitor cells (hNPCs) (AID 1224857); conditions: hNPCs ZIKV-induced caspase-3/7, Caspase-Glo luminescence, 6 h; series mostly up to 45.7 µM; note: nearly all actives have a fitted effect of over 65% in size
Method in brief: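 Zika virus (2 FFU/cell) infection of human iPSC-derived NPCs, 6 h, following 1 h compound preincubation. Read-out: Caspase-Glo 3/7 luminescence.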

[2] = qHTS assay for measurement of the activity of small molecule inhibitors on Zika virus induced Caspase-3 activity in human astrocytoma cells (AID 1224859); conditions: SNB-19 ZIKV-induced caspase-3/7, luminescence, 6 h; series mostly up to 45.7 µM
Method in brief: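 Caspase activation in ZIKV-infected SNB-19 cells (2 FFU/cell, 6 h) measured by Caspase-Glo 3/7 luminescence after 30 min RT; compound pre-incubated 1 h; normalised to uninfected and infected controls.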

[3] = qHTS Screen of the MIPE 4.0 Collection Against Ewings Sarcoma (TC71) (AID 1259253); conditions: TC71 Ewing sarcoma viability, CellTiter-Glo, 48 h; series mostly up to 45.8 µM; note: nearly all actives have a fitted effect of over 40% in size; note: potency is the fitted concentration of half-maximal effect
Method in brief: (§1)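 Here, cells in 5% FBS RPMI were exposed for two days (48 h) to compound dilutions added four hours after plating. ATP-based CellTiter-Glo luminescence measured viability, normalized to vehicle and no-cell blanks.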

[4] = qHTS Screen of the MIPE 4.0 Collection Against Ewings Sarcoma (EW8) (AID 1259255); conditions: EW8 Ewing sarcoma viability, CellTiter-Glo, 48 h; series mostly up to 45.8 µM; note: nearly all actives have a fitted effect of over 35% in size; note: potency is the fitted concentration of half-maximal effect
Method in brief: as §1

[5] = qHTS Screen of the MIPE 4.0 Collection Against Ewings Sarcoma (TC32) (AID 1259256); conditions: TC32 Ewing sarcoma viability, CellTiter-Glo, 48 h; series mostly up to 45.8 µM; note: nearly all actives have a fitted effect of over 45% in size; note: potency is the fitted concentration of half-maximal effect
Method in brief: as §1

[6] = P-glycoprotein substrates identified in KB-8-5-11 adenocarcinoma cell line, qHTS therapeutic library screen (AID 1346987); conditions: KB-8-5-11 (P-gp overexpressing) viability, CellTiter-Glo, 72 h; series mostly up to 44.5 µM; note: nearly all actives have a fitted effect of over 65% in size; note: potency is the fitted concentration of half-maximal effect
Method in brief: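 Compounds are pinned in dose-response onto KB-8-5-11 cells (500 cells/well, colchicine-free medium) and left 72 h at 37 degree C. CellTiter-Glo luminescence then yields AC50 values.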

[7] = NS1 protein of Zika virus - qHTS assay to identify small molecule inhibitors in human HEK 293 cells (AID 1347053); conditions: HEK293 ZIKV MR766 infection, NS1 TR-FRET, 24 h; series mostly up to 46.1 µM; note: nearly all actives have a fitted effect of over 55% in size; note: potency is the fitted concentration of half-maximal effect
Method in brief: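 Readout was TR-FRET using paired anti-NS1 antibodies after 24 h infection of HEK 293 cells with ZIKV MR766 (MOI = 0.5). Compound preceded virus by 1 h; reduced signal reflects lower NS1 expression.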

[8] = Natriuretic polypeptide receptor (hNpr1) antagonism - Pilot counterscreen GloSensor control cell line (AID 1347045; calls by dose curve; note: potency is the fitted concentration of half-maximal effect); conditions: HEK293 cGMP GloSensor cells, SNP-stimulated luminescence, 20 min; series mostly up to 38.3 µM
Method in brief: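 Control counterscreen: luciferase cGMP-biosensor HEK293 cells (no Npr1) received compound for 30 min at room temperature after GloSensor substrate loading. Luminescence was measured before and 20 min after soluble guanylyl cyclase activation by 50 uM nitroprusside.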

[9] = target: Atrial natriuretic peptide receptor 2 (Homo sapiens) (UniProt P20594); experiment: Natriuretic polypeptide receptor (hNpr2) antagonism - Pilot subtype selectivity assay (AID 1347050; calls by dose curve); conditions: NPR2-expressing cells, cGMP antagonist-mode read-out; series mostly up to 38.3 µM
Atrial natriuretic peptide receptor 2 (Homo sapiens), sequence (P20594 whole entry, looked up): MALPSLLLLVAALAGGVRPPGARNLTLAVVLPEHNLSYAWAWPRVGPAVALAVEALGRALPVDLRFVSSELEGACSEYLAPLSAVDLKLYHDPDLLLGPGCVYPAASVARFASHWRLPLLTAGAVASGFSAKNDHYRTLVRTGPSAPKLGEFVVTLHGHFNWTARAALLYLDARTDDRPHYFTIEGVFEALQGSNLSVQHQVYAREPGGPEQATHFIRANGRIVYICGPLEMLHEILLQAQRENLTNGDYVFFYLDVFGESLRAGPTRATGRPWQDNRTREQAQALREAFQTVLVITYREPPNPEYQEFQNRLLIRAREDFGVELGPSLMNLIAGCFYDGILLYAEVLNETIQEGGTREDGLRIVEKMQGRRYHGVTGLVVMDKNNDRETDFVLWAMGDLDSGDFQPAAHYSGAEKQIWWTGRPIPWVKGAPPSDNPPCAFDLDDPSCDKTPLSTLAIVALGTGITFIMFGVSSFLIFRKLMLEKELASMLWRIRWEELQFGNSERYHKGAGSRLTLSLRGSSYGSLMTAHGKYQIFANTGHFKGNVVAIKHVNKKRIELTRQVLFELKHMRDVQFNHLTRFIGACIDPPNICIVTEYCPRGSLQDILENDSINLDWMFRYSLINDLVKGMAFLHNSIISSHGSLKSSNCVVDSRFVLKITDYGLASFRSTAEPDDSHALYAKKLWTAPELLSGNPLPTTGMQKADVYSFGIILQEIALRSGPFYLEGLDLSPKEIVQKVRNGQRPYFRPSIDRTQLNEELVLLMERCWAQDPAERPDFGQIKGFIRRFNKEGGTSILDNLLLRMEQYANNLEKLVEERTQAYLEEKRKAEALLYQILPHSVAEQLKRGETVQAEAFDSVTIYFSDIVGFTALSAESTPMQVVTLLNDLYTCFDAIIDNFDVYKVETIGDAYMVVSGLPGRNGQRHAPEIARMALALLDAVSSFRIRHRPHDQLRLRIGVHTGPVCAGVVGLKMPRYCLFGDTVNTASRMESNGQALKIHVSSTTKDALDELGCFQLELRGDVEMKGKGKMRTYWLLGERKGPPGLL
Method in brief: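 Read-out: GloSensor luminescence (CCD imager), baseline vs post-stimulation. HEK293 cells expressing hNpr2; compounds pre-incubated 30-50 min at ambient temperature; hNppC 1 nM final, 20 min.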

[10] = qHTS assay to identify small molecule inhibitors of chordoma cells - UCH-1 (AID 1259355); conditions: UCH-1 chordoma viability, CellTiter-Glo, 48 h, combination; series mostly up to 46.1 µM; note: nearly all actives have a fitted effect of over 55% in size
Method in brief: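 A 48hr growth-inhibition format: each drug tested at 15 concentrations together with added auranofin, camptothecin, doxorubicin, rubitecan and topotecan, with cell viability quantified as CellTiter-Glo luminescence.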

[11] = qHTS assay to identify small molecule inhibitors of chordoma cells - UCH-2 (AID 1259356); conditions: UCH-2 chordoma viability, CellTiter-Glo ATP luminescence, 48 h; series mostly up to 46.1 µM
[12] = P-glycoprotein substrates identified in KB-3-1 adenocarcinoma cell line, qHTS therapeutic library screen (AID 1346986); conditions: KB-3-1 parental cells viability, CellTiter-Glo, 72 h; series mostly up to 44.5 µM; note: nearly all actives have a fitted effect of over 60% in size
Method in brief: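 72 h cell-killing screen, 500 cells/well, CellTiter-Glo luminescence. Paired lines KB-3-1/KB-8-5-11; P-gp dependence checked by tariquidar co-treatment and HEK-293 MDR-19 versus empty-vector cells.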

| SMILES | Potency [1] | Potency [2] | Potency [3] | Potency [4] | Potency [5] | Potency [6] | Potency [7] | Potency [8] | Potency [9] | Potency [10] | Potency [11] | Potency [12] |
| --- | --- | --- | --- | --- | --- | --- | --- | --- | --- | --- | --- | --- |
| CCOC(=O)c1c(C(C#N)=CN)c2ccc(Cl)c(Cl)c2n1C | inactive | inactive | inactive | inactive | inactive | inactive | inactive |  |  |  |  |  |
| c1ccc(CCCN2CCN(CCOC(c3ccccc3)c3ccccc3)CC2)cc1 | inactive | inactive | 16.6 µM (active) |  | 20.9 µM (active) | 18700 nM (active) | inactive | 26.1 µM (active) | inactive |  |  |  |
| CC[C@@H](C(N)=O)N1CCCC1=O | inactive | inactive | inactive |  |  | inactive | inactive | inactive | inactive |  |  |  |
| CCOC(=O)c1cncn1[C@H](C)c1ccccc1 | inactive | inactive | inactive | inactive | inactive | inactive | inactive |  |  |  |  |  |
| COC1=CC(C)=C[C@@H](C)[C@@H](O)[C@@H](C)CC(C)=CC=C[C@H](OC)[C@H]([C@@H](C)[C@@H](O)[C@H](C)[C@@]2(O)C[C@@H](O)[C@H](C)[C@@H](C(C)C)O2)OC1=O | inactive | inactive |  | 0.0053 µM (active) | 0.0033 µM (active) | 14.8 nM (active) | 0.0012 µM (active) |  |  |  |  |  |
| CC(=CCCC1=CCC(C2=CC(=O)OC2O)OC1O)CCC1=C(C)CCCC1(C)C (stereo not drawn) | inactive | inactive |  |  | 20.9 µM (active) | inactive | inactive |  |  |  |  |  |
| C#CC1(O)CCC2C3CCC4=CC(=O)CCC4(C)C3CCC21C (stereo not drawn) | inactive | inactive | inactive | inactive | inactive | inactive | inactive |  |  |  |  |  |
| CC1(N2CCC(n3c([C@@H]4CCCNC4)nc4ccccc43)CC2)CCCCCCC1 | inactive | inactive |  | 10.5 µM (active) | 9.35 µM (active) | 23.5 µM (active) and 20.6 µM (active) | 20.9 µM (active) |  |  |  |  |  |
| NC1=NC(=O)N2CC12 (stereo not drawn) | inactive | inactive |  | inactive | inactive | inactive | inactive |  |  | inactive | inactive |  |
| c1cc2c(cc1[C@H]1OC[C@H]3[C@H]1CO[C@H]3c1ccc3c(c1)OCO3)OCO2 | inactive | inactive |  | inactive | inactive | inactive | inactive |  |  |  |  |  |
| C#C[C@]1(O)C=C[C@@H]2[C@@H]3CCC4=CC(=O)CC[C@@H]4[C@H]3CC[C@@]21CC | inactive | inactive | inactive | inactive | inactive |  | inactive |  |  |  |  |  |
| O=[N+]([O-])c1ncc[nH]1 | inactive | inactive | inactive | inactive |  | inactive | inactive |  |  |  |  |  |
| CC(=Cc1csc(C)n1)[C@@H]1C[C@H]2O[C@@H]2CCC[C@H](C)[C@@H](O)[C@@H](C)C(=O)C(C)(C)[C@@H](O)CC(=O)O1 | inactive | inactive | inactive | inactive | inactive | 1 nM (active) | inactive |  |  |  |  |  |
| O=c1cccc2n1CC1CNC[C@H]2C1 | inactive | inactive | inactive | inactive |  | inactive | inactive |  |  |  |  | inactive |
| C[C@@H]1CC[C@H]2[C@@H](C)C(=O)O[C@@H]3O[C@@]4(C)CC[C@H]1[C@]32OO4 | inactive | inactive | 3.72 µM (active) |  |  | inactive | inactive |  |  |  |  |  |
| COC(=O)c1cncn1C(C)c1ccccc1 (stereo not drawn) | inactive | inactive |  |  |  | inactive | inactive |  |  | inactive | inactive |  |
| NC(=O)CN1CC(O)CC1=O (stereo not drawn) | inactive | inactive |  |  |  | inactive | inactive | inactive | inactive | inactive | inactive |  |
| O=S(=O)(O)C(F)(F)C(F)(F)C(F)(F)C(F)(F)F | inactive | inactive |  |  |  | inactive | inactive |  |  |  |  |  |
| CCCN1CCC[C@H](c2cccc(O)c2)C1 | inactive | inactive |  |  |  | inactive | inactive | inactive | inactive | inactive | inactive |  |
| O=[N+]([O-])c1cc([N+](=O)[O-])c2ccccc2c1 | inactive | inactive |  |  |  | inactive | inactive |  |  |  |  |  |
| C1CCC(NC2CCCCC2)CC1 | inactive | inactive |  |  |  | inactive | inactive |  |  |  | inactive |  |
| O=C1C(I)=CC(=C(c2cc(I)c(O)c(I)c2)c2ccccc2C(=O)O)C=C1I | inactive | inactive |  |  |  | inactive | inactive |  |  | inactive | inactive |  |
| CCCCOC(=O)c1ccccc1C(=O)OCc1ccccc1 | inactive | inactive |  |  |  | inactive | inactive |  |  |  |  |  |
